# Laboratory results from PubChem BioAssay.
# Where “and” joins values, the source holds several entries; their conditions need not be identical. Identical values can stand only once. Records with an inconclusive call do not appear. Calls of active or inactive are those of the source. Rule as the data show it, unless noted: active = inhibition above about 80%; inactive = the rest.
# Legend:
# [1] = tested on: Hepatitis C virus NS3 helicase; test: HCV NS3 helicase inhibitors, primary screen, biochemical, fluorescence polarization, LOPAC1280 library (AID 687035; in the data active = inhibition above about 37%); conditions: Purified HCV NS3 helicase, Cy5-dT15 ssDNA binding fluorescence polarization; stronger effect = higher value; concentration not given here
# [2] = Cy5 fluorescence quenching or enhancement artefacts, artefact control for HCV NS3 helicase inhibitor project, biochemical, LOPAC1280 (AID 687037; call rule not given here); conditions: Cy5-DNA-NS3h complex fluorescence interference counterscreen
# [3] = growth inhibition of DIPG glioma cells, dose response, cell-based, SU-DIPG-XVII, MIPE5.0, CellTiter-Glo, qHTS (AID 1347060; cut-off not given, nearly all actives have AC50 up to about 26 µM); conditions: SU-DIPG-XVII viability, CellTiter-Glo ATP luminescence
# [4] = growth inhibition of DIPG glioma cells, dose response, cell-based, JHH-DIPG-1, MIPE4.0, CellTiter-Glo, qHTS (AID 1347062; cut-off not given, nearly all actives have AC50 up to about 27 µM); conditions: JHH-DIPG-1 viability, CellTiter-Glo ATP luminescence
# [5] = growth inhibition of DIPG glioma cells, dose response, cell-based, SU-DIPG-XIII, MIPE5.0, CellTiter-Glo, qHTS (AID 1347064; cut-off not given, nearly all actives have AC50 up to about 23 µM); conditions: SU-DIPG-XIII viability, CellTiter-Glo ATP luminescence
# [6] = viability loss in pontine glioma line – cell-based, SU-DIPG-XXV, MIPE5.0, CellTiter-Glo, qHTS, dose response (AID 1347065; cut-off not given, nearly all actives have AC50 up to about 26 µM;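 also: cells exposed to compound for 48 hours before ATP readout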); conditions: CellTiter-Glo ATP luminescence
# [7] = JHH-DIPG-1 glioma cell viability, MIPE5.0 library, CellTiter-Glo luminescence, qHTS (AID 1347067; cut-off not given, nearly all actives have AC50 up to about 26 µM;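 also: cells exposed to compound for 48 hours before readout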); conditions: JHH-DIPG-1 glioma viability, CellTiter-Glo ATP luminescence
# [8] = SU-DIPG-XXV glioma cell viability, MIPE5.0 library, qHTS (AID 1347068; cut-off not given, nearly all actives have IC50 up to about 30 µM)
# [9] = growth inhibition of DIPG glioma cells, dose response, cell-based, SU-DIPG-XIII, MIPE4.0, CellTiter-Glo, qHTS (AID 1347061; cut-off not given, nearly all actives have AC50 up to about 37 µM;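 also: cells exposed to compound for 48 hours before readout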); conditions: SU-DIPG-XIII viability, CellTiter-Glo ATP luminescence
# [10] = growth inhibition of DIPG glioma cells, dose response, cell-based, SU-DIPG-IV, MIPE4.0, CellTiter-Glo, qHTS (AID 1347063; cut-off not given, nearly all actives have AC50 up to about 30 µM;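 also: compound exposure lasted 48 hours before the viability readout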); conditions: SU-DIPG-IV viability, CellTiter-Glo ATP luminescence
# [11] = SU-DIPG-VI glioma cell viability, MIPE4.0 library, CellTiter-Glo luminescence, qHTS (AID 1347066; cut-off not given, nearly all actives have AC50 up to about 30 µM;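 also: cells exposed to compound for 48 hours before readout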); conditions: CellTiter-Glo ATP luminescence
# [12] = LFS_MB_P medulloblastoma growth inhibition, cell-based, chromothripsis tumors, cisplatin or BGB combos (AID 1671449); conditions: LFS_MB_P medulloblastoma cells;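 also: cells exposed for 96 hours; 0% = vehicle DMSO and 100% = killing by high DMSO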
# [13] = HDN33 neuroblastoma growth inhibition, cell-based, chromothripsis tumors, cisplatin or BGB combos (AID 1671450); conditions: HDN33 neuroblastoma cells, stronger effect = higher value;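 also: cells exposed to compound for four days; 0% = vehicle DMSO and 100% = cell killing by high DMSO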
# [14] = ICB984 medulloblastoma cell growth inhibition, synergistic combos for chromothripsis tumors, cisplatin or BGB combos (AID 1671451; call rule not given here;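 also: cells exposed for 96 hours before readout; 0% = vehicle DMSO and 100% = killing by high DMSO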); conditions: ICB984 medulloblastoma cells, drug combinations, stronger effect = higher value
# [15] = HTB85 osteosarcoma cell growth inhibition, synergistic combos for chromothripsis tumors, BGB or cisplatin IC20 combos (AID 1671453); conditions: HTB85 osteosarcoma cells, drug combinations, stronger effect = higher value;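 also: cells exposed for 96 hours before readout; 0% = vehicle DMSO and 100% = high DMSO killing control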
# [16] = MDA-MB-436 breast carcinoma cell growth inhibition, synergistic combos for chromothripsis tumors, BGB or cisplatin combos (AID 1671458; call rule not given here;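 also: cells exposed for 96 hours; 0% = vehicle DMSO and 100% = killing by high DMSO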); conditions: MDA-MB-436 breast carcinoma growth inhibition, drug combinations, stronger effect = higher value
# [17] = growth inhibition of BT084 medulloblastoma cells, cell-based, ICGC_MB145, cisplatin and BGB IC40 combos (AID 1671461); conditions: drug combinations, stronger effect = higher value;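 also: cells exposed to drugs for 96 hours; 0% = vehicle DMSO and 100% = high DMSO full killing control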
# [18] = growth inhibition of RCMB18 medulloblastoma cells, cell-based, cisplatin and BGB IC40 combos (AID 1671462); conditions: stronger effect = higher value;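 also: cells exposed to compound for four days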
# [19] = growth inhibition of CRL1545 osteosarcoma cells, cell-based, cisplatin and BGB IC20 combos (AID 1671464); conditions: stronger effect = higher value;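 also: cells exposed to compound for 96 hours before readout; 0% = vehicle DMSO and 100% = high DMSO killing control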
# [20] = measured here: with BGB IC20 combination, at 0.5 µM
# [21] = measured here: with cisplatin IC20 combination, at 0.5 µM
structure (smiles),measurement,setting,value
O=C(CCc1ccc(O)cc1)c1c(O)cc(O)cc1O,inhibition,[1],-4% (inactive)
same,fluorescence ratio (interference),[2],1 (inactive)
same,outcome,[3],inactive
same,outcome,[4],inactive
same,outcome,[5],inactive
same,outcome,[6],inactive
same,outcome,[7],inactive
same,outcome,[8],inactive
OCC(O)C(O)C(O)CO (stereo unspecified),outcome,[9],inactive
same,outcome,[4],inactive
same,outcome,[10],inactive
same,outcome,[11],inactive
CN1C2CCC1CC(OC(=O)C(CO)c1ccccc1)C2 (stereo unspecified),inhibition,[1],0% (inactive) and -1% (inactive)
same,fluorescence ratio (interference),[2],0.9 (inactive) and 1.1 (inactive)
same,outcome,[9],inactive
same,outcome,[4],inactive
same,outcome,[5],inactive
same,outcome,[6],inactive
same,outcome,[11],inactive
same,outcome,[8],inactive
O=c1c(O)c(-c2ccc(O)c(O)c2)oc2cc(O)ccc12,AC50,[10],18.7 µM (active)
same,AC50,[11],29.6 µM (active)
same,inhibition,"[12]; at 0.5 µM, stronger effect = higher value",-6.56% (inactive)
same,inhibition,"[12]; measured here: combination with BGB IC20, at 0.005 µM",-16.9%
same,inhibition,"[12]; measured here: combination with BGB IC40, at 0.005 µM",5.59%
same,inhibition,"[12]; measured here: combination with BGB IC40, at 0.05 µM",5.54%
same,inhibition,"[12]; measured here: combination with cisplatin, at 0.5 µM, stronger effect = higher value",-17.1%
same,inhibition,"[12]; measured here: combination with cisplatin, at 5 µM, stronger effect = higher value",11%
same,inhibition,"[13]; BGB combo, at 5 µM",-4.9%
same,inhibition,[13]; at 0.5 µM,4.36% (inactive)
same,inhibition,"[13]; cisplatin combo, at 5 µM",3.02%
same,inhibition,[13]; [20],-4.05%
same,inhibition,[13]; [21],5.86%
same,inhibition,"[13]; single agent, at 5 µM",-1.94%
same,inhibition,"[14]; BGB IC20 combo, at 0.005 µM",-15.9%
same,inhibition,"[14]; BGB IC40 combo, at 0.005 µM",-16.9%
same,inhibition,"[14]; BGB IC40 combo, at 0.05 µM",-3.67%
same,inhibition,[14]; at 0.5 µM,-24.7% (inactive)
same,inhibition,"[14]; cisplatin combo, at 0.05 µM",-3.67%
same,inhibition,"[14]; cisplatin combo, at 0.5 µM",-43.4%
same,inhibition,"[14]; cisplatin combo, at 5 µM",-7.32%
same,inhibition,"[14]; measured here: 5 uM single agent, at 5 µM",-7.82%
same,inhibition,[15]; at 0.5 µM,3.31% (inactive)
same,inhibition,"[15]; measured here: with BGB IC20, at 0.5 µM",-8.35%
same,inhibition,"[15]; measured here: with BGB IC20, at 5 µM",3.71%
same,inhibition,"[15]; measured here: with cisplatin IC20, at 0.5 µM",14.6%
same,inhibition,"[15]; measured here: with cisplatin IC20, at 5 µM",6.28%
same,inhibition,"[15]; single agent, at 5 µM",8.35%
same,inhibition,[16]; at 0.5 µM,-7.38% (inactive)
same,inhibition,"[16]; measured here: BGB combination, at 0.5 µM",5.2%
same,inhibition,"[16]; measured here: BGB combination, at 5 µM",-2.65%
same,inhibition,"[16]; measured here: cisplatin combination, at 0.5 µM",-24.9%
same,inhibition,"[16]; measured here: cisplatin combination, at 5 µM",5.5%
same,inhibition,[17]; at 0.5 µM,-4.39% (inactive)
same,inhibition,"[17]; cisplatin combination, at 0.5 µM",-0.071%
same,inhibition,"[17]; cisplatin combination, at 5 µM",-26.8%
same,inhibition,"[17]; measured here: BGB IC40 combination 0.05 uM, at 0.05 µM",5.57%
same,inhibition,"[17]; single agent, at 5 µM",-4.55%
same,inhibition,[18]; at 0.5 µM,-4.12% (inactive)
same,inhibition,"[18]; cisplatin combo, at 5 µM",18.3%
same,inhibition,"[18]; measured here: BGB IC40 combination, at 0.05 µM",21.3%
same,inhibition,"[18]; measured here: combination with cisplatin, at 0.5 µM",-7.15%
same,inhibition,"[18]; single agent, at 5 µM",-9.89%
same,inhibition,[19]; at 0.5 µM,-3.43% (inactive)
same,inhibition,[19]; [20],-7.45%
same,inhibition,[19]; [21],-1.43%
same,inhibition,"[19]; single agent, at 0.05 µM",31.3%
same,inhibition,"[19]; single agent, at 5 µM",6.36%
C[N+](C)(C)CCO,inhibition,[1],-3% (inactive)
same,fluorescence ratio (interference),[2],1 (inactive)
COc1ccc(C(C)=O)c(O)c1,AC50,[9],0.0132 µM (active)
